Measured values published in PubChem BioAssay (EPA / NIEHS).
Inconclusive results are not listed. A structure can be active in one record and inactive in another. Activity calls are given as the source filed them. The calls were made as follows: active = hit-call score of the fitted dose curve at least 0.9, where 1 is the maximum; inconclusive = response in the unintended direction; inactive = score below 0.9.

Assay: ATG_XTT_Cytotoxicity: Cytotoxicity Assessment in the Attagene TRANS-FACTORIAL HepG2 Assay (AID 2283584);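 as to AC50: cells exposed to compound for 24 h before reading; active means loss of viability signal versus DMSO baseline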
Procedure, shortened: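 HepG2 human liver cells, transiently transfected with multiple GAL4-UAS reporter units, were dosed and read at 24 h by XTT as cell number. Loss of signal was fitted relative to DMSO negative control baseline.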
With `Cc1ccc(C)c(OCCCC(C)(C)C(=O)O)c1` the outcome was “inactive”. For `NC(=O)Nc1ccccc1`, the outcome was “inactive”. For `CCCCCCCCCCCCc1ccc(O)cc1`, the AC50 was 50.4 µM (active) and the outcome was “inactive”. In the case of `CC1=CCC(C(C)C)C=C1` (configuration not stated), the outcome is reported as “inactive”. With `Oc1ccc(-c2ccccc2)c(Cl)c1` the AC50 was 159 µM (active) and the outcome was “inactive”. For `CC(Cl)COP(=O)(OCC(C)Cl)OCC(C)Cl` (configuration not stated), the outcome was “inactive”. In the case of `Cc1c(O)cccc1O`, the outcome is reported as “inactive”. In the case of `CCCC(C)C(=O)OCC` (configuration not stated), the outcome is reported as “inactive”. For `CC(C)(C)N`, the outcome was “inactive”. In the case of `CCOC(=O)OC(=O)OCC`, the outcome is reported as “inactive”.

Assay: TOX21_p53_BLA_p2_viability: Viability Assessment in the Tox21 HCT-116 p53 Agonism Beta-lactamase Assay, Phase 2 (AID 2283591);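 also: compound exposure lasted 16 h at 37 °C; actives lower the ATP signal meaning cytotoxicity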
Procedure, shortened: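 HCT116 p53-bla cells, 4000/well, dosed after 5 h plating (217-fold dilution of DMSO stocks) and incubated 16 h at 37C. Viability taken as cellular ATP by CellTiter-Glo luminescence after 30 min RT; signal loss marks cytotoxicity.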
With `C=CC(C)(CCC=C(C)C)OC(=O)C=Cc1ccccc1` (configuration not stated) the outcome was “inactive”. In the case of `NC(=O)Nc1ccccc1`, the outcome is reported as “inactive”. For `CC1=CCC(C(C)C)C=C1` (configuration not stated), the outcome was “inactive”. With `Oc1ccc(-c2ccccc2)c(Cl)c1` the outcome was “inactive”. For `CC(Cl)COP(=O)(OCC(C)Cl)OCC(C)Cl` (configuration not stated), the outcome was “inactive”.
